# LDHA block – blocks human lactate dehydrogenase A | P00338 | purified LDHA, NADH/diaphorase-resazurin fluorescence; active compounds read low | activity change, % (values are at about 110 or 230 µM) | 480,000 compounds, 0.15% hits; in the data active = activity change below about -30%; inconclusive = mostly about -25% to -30%;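 also: plate controls were DMSO wells for no effect and wells without enzyme for full effect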
#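 LDH5 2 nM; NADH 0.06 mM, pyruvate 0.2 mM; 200 mM Tris pH 7.4, EDTA, Tween-20; 5 min RT. Detection: diaphorase 0.133 mg/mL + resazurin 37 µM, fluorescence ex540/em590 at 0 and 20 min; normalized to enzyme-free and DMSO wells.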
# pAkt inh – blocks phosphorylation of Akt | Neuro2A IGF-stimulated pAkt S473 HTRF, 20 min; active compounds read low | activity change, % for hits at 50 µM | 360,000 compounds, 0.32% hits | AID 651550; in the data active = activity change below about -80%; inconclusive = mostly about -51% to -80%; also: % is scaled to controls: 0 for no effect and ±100 for the full control effect
#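 Single-point screen (50 µM final compound) in Neuro2A cells stimulated 20 min with 6 nM IGF at 37 deg C. After lysis, Ser473-phosphorylated Akt read by HTRF (ex 330 nm, em 615/665 nm) as the 665/615 ratio.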
# DRD3 antagonist – blocks the human D3 dopamine receptor. P35462. D3R cells, DiscoveRx beta-arrestin luminescence, antagonist mode; active compounds read low. max response, negative = inhibition, %. 360,000 compounds, 2.5% hits. AID 652054; in the data active = max response below about -50%; inconclusive = no clear call, values can overlap the other calls; also: % is scaled to controls: 0 for no effect and ±100 for the full control effect
#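 Cells plated overnight at 1500 cells/well, then exposed to library compounds with dopamine controls for 90 minutes at 37 degrees C. DiscoveRx reagent added for 30–60 minutes at room temperature; luminescence read, quantitative HTS format.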
# D3 ag – activates the human D3 dopamine receptor. D3R DiscoveRx beta-arrestin cells, luminescence, 90 min. max activation, %. 410,000 compounds, 0.58% hits. AID 652048; in the data active = max activation above about 30%; also: 0% is about no effect
#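 Agonist mode: compounds and dopamine controls were applied to plated cells for 90 min at 37 degrees C after an overnight attachment at 1500 cells/well. Luminescent read-out followed 30 - 60 minutes at room temperature with DiscoveRx detection reagent.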
# PI4K2A inh – blocks human PI4K2A kinase activity | 420,000 compounds, 0.13% hits | purified PI4K2A, ADP-Glo luminescence, 1 h; active compounds read low | Q9BTU6 | activity change, negative = inhibition, % at 76.9 µM; in the data active = activity change below about -50%; inconclusive = mostly about -30% to -49%;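 also: -100% = wells without enzyme as full effect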
# Target sequence (Q9BTU6 whole entry, looked up): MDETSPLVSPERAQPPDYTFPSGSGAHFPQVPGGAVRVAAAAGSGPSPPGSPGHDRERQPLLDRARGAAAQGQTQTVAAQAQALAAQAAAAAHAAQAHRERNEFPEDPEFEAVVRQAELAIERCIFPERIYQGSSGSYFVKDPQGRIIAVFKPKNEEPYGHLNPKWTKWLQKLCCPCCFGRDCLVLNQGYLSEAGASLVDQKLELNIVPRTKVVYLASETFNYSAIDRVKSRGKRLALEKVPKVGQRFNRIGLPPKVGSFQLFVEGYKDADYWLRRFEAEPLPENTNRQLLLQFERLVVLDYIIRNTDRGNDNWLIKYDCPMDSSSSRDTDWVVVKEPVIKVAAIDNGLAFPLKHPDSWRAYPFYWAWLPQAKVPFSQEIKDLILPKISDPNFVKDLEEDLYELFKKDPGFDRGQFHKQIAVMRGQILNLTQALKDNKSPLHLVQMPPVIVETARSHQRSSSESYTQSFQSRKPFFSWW
#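 In this quantitative HTS, ADP production by PI4K2A was quantified luminescently after 1 h at ambient temperature; 100 microM adenosine served as plate-quality control.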
# RGS4 inhibitor – human RGS4 inhibition; P49798; Transcreener GDP fluorescence polarization, RGS4-accelerated GTP hydrolysis; Potency, µM (highest dose often 114 µM), inactives show top-dose activity change, negative = inhibition, usual class: inhibitors; 390,000 compounds, 0.039% hits; active = well fitted inhibition curve with a large enough effect; inconclusive = small, poorly fitted or top-dose-only effect; inactive = no such curve, though single readings can be large or run the other way; also: potency is read from the fitted curve at half-maximal effect; % is scaled to controls: 0 for no effect and ±100 for the full control effect; nearly all actives have a fitted effect of over 75% in size
# Target sequence (P49798 whole entry, looked up): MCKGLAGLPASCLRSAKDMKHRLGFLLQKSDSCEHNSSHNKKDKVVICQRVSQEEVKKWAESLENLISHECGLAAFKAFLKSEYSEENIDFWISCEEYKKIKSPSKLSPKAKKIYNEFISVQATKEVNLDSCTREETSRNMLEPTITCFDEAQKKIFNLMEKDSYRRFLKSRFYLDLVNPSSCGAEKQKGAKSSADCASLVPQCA
#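 MLSMR compounds (23 nl, pin-transferred) preincubated 10 min at room temperature with a 500nM (2x) first reagent, then RGS4 at 900nM (2x) plus Transcreener GDP mix added; fluorescence polarization (620/688 nm) read before and after 90 min at 30 °C.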
# * = called active by the depositor; i = inactive; ? = inconclusive; . = no result given; ! = not confirmed by another sample; [ ] = another dose, or the depositor's remark. This is a sample that favours compounds with a hit; in the whole collection about 2.8% have one here.
SMILES,LDHA block,pAkt inh,DRD3 antagonist,D3 ag,PI4K2A inh,RGS4 inhibitor
CC(=O)N(Cc1ccc(F)cc1)C1=C(NCCc2ccccc2)C(=O)c2ccccc2C1=O,24,i,-54*,4,-21,-25%
COc1cccc(CNC(=O)c2cc(C)nc3c2c(C)nn3-c2ccc(C)cc2)c1,-4,.,.,37*,-1,-3%
Clc1ccc(CN2CCN(c3ncnc4nc[nH]c34)CC2)c(Cl)c1,-8,.,.,.,.,.
CC1=CC(=O)C(C(=O)/C=C/c2ccc(C)s2)C(=O)O1 (centres undefined),6,.,.,.,.,.
CCOC(=O)C1=C(C)N=c2s/c(=C/c3cccc([N+](=O)[O-])c3O)c(=O)n2C1c1ccc(OC)cc1OC (centres undefined),-2,i,-55*,-21,-17,-44%
c1ccc(OCCCN2CCCC2)cc1,-18,i,?,-49,9,0%
O=C(CCC1CCCC1)N1CCN(c2nc3ccccc3o2)CC1,1,.,.,.,.,.
CCOC(=O)C1=C(C)OC(N)=C(C#N)C1c1cccc2ccccc12 (centres undefined),25,.,.,.,.,.
CC(C)Oc1ccc(C(=O)NCc2coc(-c3cccs3)n2)cc1,13,.,.,.,.,.
COc1ccccc1/C=N/NC(=O)CCC(=O)Nc1cccc(Cl)c1C,-12,.,.,.,.,.
CN(C(=O)COC(=O)c1csc(NCc2ccccc2)n1)c1ccccc1,-18,.,.,.,.,.
CCc1ccc2c(CN3CCC(C(=O)OC)CC3)cc(=O)oc2c1,-7,i,50,100*,2,13%
COc1ccc(C(=O)COC(=O)c2cccc(-n3cnnn3)c2)c(OC)c1,-1,i,9,36*,-14,-22%
NS(=O)(=O)c1ccc(NC(=S)NC(=O)c2ccc(-c3ccccc3)cc2)cc1,-4,i,-14,38*,1,-25%
COc1ccc(OC)c(CN2CCCC(C(=O)N3CCCCC3)C2)c1 (centres undefined),-18,i,-77*,-30,1,23%
Clc1cnc(N/N=C/c2cccs2)c(Cl)c1,1,-104%*,32,-7,-8,-27%
Cc1ccc(Br)c(SCC(=O)O)c1,-4,.,.,.,.,.
COc1ccc(NC(=O)CSc2nnc(Cc3cccs3)n2-c2ccc(C)cc2)cc1,-7,i,54,81*,2,8%
CC(=O)Nc1ccccc1-c1nn[nH]n1,-5,-101%*,51,6,-11,-11%
CCOc1ccc2nc(NC(=O)c3ccoc3C)sc2c1,2,i,15,0,-83*,-26%
Oc1c(C(Nc2nccs2)c2ccc(C(F)(F)F)cc2)ccc2cccnc12 (centres undefined),4,i,27,39*,6,-11%
COc1ccc(Nc2nc(N3CCCC3)nc(N3CCCC3)n2)c(OC)c1,-4,i,44,146*,1,6%
N#Cc1ccccc1N1CCN(c2ccccc2)CC1,-14,.,.,.,.,.
Cc1ccc(OCC(O)CN2CCN(c3ccc(C)cc3)CC2)cc1 (centres undefined),-1,i,-88*,-21,-4,-6%
CCSc1ncc(Cl)c(C(=O)Nc2ccc(S(=O)(=O)N3CCCCC3C)cc2)n1 (centres undefined),9,.,.,.,.,.
SMILES,LDHA block,pAkt inh,DRD3 antagonist,D3 ag,PI4K2A inh,RGS4 inhibitor
O=C(O)c1ccccc1-c1ccc(/C=N/O)o1,10,.,.,.,.,.
Cc1ccc(Nc2ccc3ccccc3c2)cc1,14,.,.,.,.,.
Cc1cc(C)cc(N=Cc2[nH]c3ccc(Br)c(Cl)c3c2O)c1,19,i,?,-4,9,-30%
CC(C)NC(=O)NC(=O)CSc1nc2ccccc2c(=O)n1-c1ccccc1Cl,-20,.,.,.,.,.
CCCn1nc(NC(=O)CC)c2cc3cccc(C)c3nc21,0,i,31,-1,0,18%
CCN(CC)c1c([N+](=O)[O-])c(=O)n(C)c2ccccc12,-5,i,5,8,-1,-1%
Cc1ccc(S(=O)(=O)c2ccc([N+](=O)[O-])cn2)cc1,9,i,-75*,-31,18,-31%
COc1cccc(CNC(=O)C2CCN(c3nc4c(C)cc(C)cc4s3)CC2)c1,-2,.,.,.,.,.
CCOC(=O)C(=CNc1ccc2c(c1)c1ccccc1n2CC)C(=O)OCC,2,i,134,66*,5,-8%
CCN(CC)S(=O)(=O)c1ccc(C)c([N+](=O)[O-])c1,4,.,.,.,.,.
C=C1C(=O)O[C@@H]2[C@H]1[C@@H](OC(=O)/C(C)=C/C)C/C(C)=C\C(=O)/C=C(\C)[C@@H]2O,6,i,-52*,-35,-3,-52%
COc1cc(SC)ccc1C(=O)OC(C(=O)c1ccccc1)c1ccccc1 (centres undefined),-33*,.,.,.,.,.
Cc1nn(CC(=O)Nc2nc3c(C)cccc3s2)c(=O)c2ccccc12,2,.,.,.,.,.
CN(CCC#N)c1ccc(/C=N/NC(N)=S)cc1,0,.,.,.,.,.
COc1ccc(/C=N/NC(=O)c2cccc(OC(F)(F)C(F)F)c2)cc1O,-4,i,-76*,-15,-4,-16%
O=C(OCC(O)C(O)C(O)C(SCc1ccccc1)SCc1ccccc1)c1ccccc1 (centres undefined),-4,i,-67*,-5,0,17%
OC1c2cc(Cl)cc(Cl)c2N=C2CCCN21 (centres undefined),0,i,-59*,-12,.,.
CCCCN1CCC(CCC(=O)c2cc(Cl)c(N)cc2OC)CC1,.,.,.,.,.,180%[56.9 µM]
Cc1ccc2nc(CSc3nnc4c(Cl)cc(C(F)(F)F)cn34)cn2c1,31,.,.,.,.,.
CC(CNC1CCCCC1)OC(=O)c1ccccc1 (centres undefined),-9,i,-100*,-84,-1,-16%
CNCCCC1Sc2ccccc2Oc2ccccc21 (centres undefined),-17,i,-74*,2,6,-32%

# Compound activity deposited in PubChem by National Center for Advancing Translational Sciences (NCATS).
